Our source for the Potency and max response values is PubChem BioAssay (NCATS).

Assay [1] has as its system CRL-7250. Put plainly: Cytotoxic Profiling of Annotated Libraries Using Quantitative High-Throughput Screening (AID 1296008). Conditions: Five cell lines viability, CellTiter-Glo ATP luminescence, 48-72 h; max response: active compounds read low. The essentials: (§1)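 Compounds were pin-transferred onto cells and incubated 48 or 72 hr at 37 degree Celsius, 95% humidity. CellTiter-Glo was added, plates sat 10 min at room temperature, then ATP-coupled luminescence was imaged as the viability read-out.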
(ATP-based viability assays read luminescence as a measure of living cells.)

Assay [2] concerns HEK293. The description is as above. Conditions: Five cell lines viability, CellTiter-Glo ATP luminescence, 48-72 h; max response: active compounds read low. In outline: as §1
Assay [3] deals with HaCat. Described as above. The note with it: Five cell lines viability, CellTiter-Glo ATP luminescence, 48-72 h; max response: active compounds read low. The essentials:
as §1

Assay [4] has as its system KB-3-1. The assay is described as above. Conditions: Five cell lines viability, CellTiter-Glo ATP luminescence, 48-72 h; max response: active compounds read low. In outline:
as §1

Assay [5] concerns NIH3T3. The assay is described as above. Conditions: Five cell lines viability, CellTiter-Glo ATP luminescence, 48-72 h; max response: active compounds read low. In outline: as §1
Assay [6] concerns MCC-26. Put plainly: qHTS assay to identify novel small-molecules to repurpose for Merkel cell carcinoma treatment (AID 1296009). Conditions: MCC and control cell lines, CellTiter-Glo viability, 72 h; series mostly up to 46 µM. The essentials:
(§2)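 Cells exposed to NPC (8-point) and MIPE (11-point) compound dilutions for 72 hr at 37 degree celsius; viability read by CellTiter-Glo luminescence, normalized to no-cell and DMSO in-plate controls.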

Assay [7] concerns MKL-1. The assay is described as above. The note with it: MCC and control cell lines, CellTiter-Glo viability, 72 h; series mostly up to 46 µM. The essentials:
as §2

The test system of assay [8] is MKL-2. The assay is described as above. Conditions: MCC and control cell lines, CellTiter-Glo viability, 72 h; series mostly up to 46 µM. In outline:
as §2

Assay [9] relates to UISO. Described as above. The note with it: MCC and control cell lines, CellTiter-Glo viability, 72 h; series mostly up to 46 µM. In outline: as §2
Assay [10] concerns MCC-13. Described as above. The note with it: MCC and control cell lines, CellTiter-Glo viability, 72 h; series mostly up to 46 µM. The essentials:
as §2

The structures appear in SMILES notation. Values joined by “and” are separate entries in the source; they are usually repeats but may differ in a detail not shown here. Equal values may be shown once. Records with an inconclusive call do not appear. Values without a mark were called inactive. Active and inactive are the calls of the source. The call rests on the fitted dose curve; in most records, active means well fitted inhibition curve with a large enough effect; inconclusive means small, poorly fitted or top-dose-only effect; inactive means flat fitted curve, though single readings scatter.
Further: nearly all actives have a fitted effect of over 60% in size.
On the % scale 0 is the no-effect control and ±100 the full control effect; potency means the concentration at half of the fitted maximal effect.

Take `Cc1nc(Nc2n[nH]c3c2CN(C(=O)N[C@H](CN(C)C)c2ccccc2)C3(C)C)c2sccc2n1`: the Potency is 1.18 µM (active) and 130 nM (active) in [1]; 20.9 nM (active) and 10.3 nM (active) in [2]; 7.43 µM (active) in assay [3]; 2.35 µM (active) and 2.06 µM (active) in assay [4]; 1.16 µM (active) in [5]; 14.8 µM (active) in [6]. In addition, the Potency is 1.48 µM (active) in assay [7], 2.64 µM (active) in assay [8] and 1.48 µM (active) in [9].

Consider `O=C(C=Cc1cccc(S(=O)(=O)Nc2ccccc2)c1)NO`, for which the Potency is 21.5 µM (active) in assay [1]; 19.1 µM (active) in assay [2]; 15.2 µM (active) in assay [3]; 6.05 µM (active) in assay [4]; 10.8 µM (active) in [5]; 7.62 µM (active) in assay [7]. Further, the Potency was 3.4 µM (active) in assay [8] and 34 µM (active) in [9].

For `CCS(=O)(=O)c1cccc(-c2cc(C(=O)NC3CCN(C)CC3)c(C)c3[nH]c4ncc(C)cc4c23)c1`, the Potency was 1.28 µM (active) in assay [1]; 1.87 µM (active) and 2.02 µM (active) in [2]; 4.18 µM (active) and 1.61 µM (active) in assay [3]; 1.18 µM (active) and 904 nM (active) in [4]; 10.5 µM (active) and 5.7 µM (active) in [5]; 4.69 µM (active) in assay [6]. For the same compound, the results for the Potency in [7], in assay [8] and in [9] were 0.132 µM (active), 8.33 µM (active) and 2.35 µM (active), respectively.

Take `COc1cc(Nc2ncc(F)c(Nc3ccc4c(n3)N(COP(=O)(O)O)C(=O)C(C)(C)O4)n2)cc(OC)c1OC`: the Potency was 1.48 µM (active) and 3.66 µM (active) in [1]; 3.72 µM (active) and 7.31 µM (active) in [2]; 4.69 µM (active) and 4.61 µM (active) in [3]; 4.11 µM (active) in [4]; 2.06 µM (active) in [5]. In addition, the Potency result in assay [10], in assay [7], in [8] and in assay [9] was “inactive” in each case.

In the case of `CC1=C(CO)C(=O)O[C@@H]([C@@H](C)[C@H]2CC[C@H]3[C@@H]4C[C@H]5O[C@]56[C@@H](O)C=CC(=O)[C@]6(C)[C@@H]4CC[C@]23C)C1`, the Potency in assay [1] was 1.48 µM (active); in [2], 0.332 µM (active); in assay [3], 2.64 µM (active); in [4], 1.05 µM (active); in assay [5], 2.09 µM (active); in [10], 0.662 µM (active). Further, the Potency in assay [8] is 0.132 µM (active); in assay [9], 0.743 µM (active).

Take `CC(C)c1cc(C(=O)N2Cc3ccc(CN4CCN(C)CC4)cc3C2)c(O)cc1O`: the Potency in [1] is 0.935 µM (active); in assay [2], 105 nM (active) and 58 nM (active); in assay [3] it was 264 nM (active) and 206 nM (active); in assay [4] it was 0.0731 µM (active); in assay [5] it was 418 nM (active) and 291 nM (active); in [10], 0.469 µM (active). For the same compound, the Potency in assay [9] is 0.469 µM (active). Also, the Potency result in assay [8] was “inactive”.

On to `O=C(C=Cc1cccnc1)NCCCCC1CCN(C(=O)c2ccccc2)CC1`, for which the Potency in assay [1] is 0.0743 µM (active); in [2] it was 0.0074 µM (active); in assay [3], 0.372 µM (active); in [4] it was 0.0132 µM (active); in assay [5], 0.0372 µM (active); in [10], 0.0526 µM (active). In addition, the Potency in assay [6], in assay [8] and in assay [9] was 0.0209 µM (active) throughout.

In the case of `Nc1ncnc2c1c(-c1cnc3[nH]ccc3c1)nn2C1CCCC1`, the Potency was 118 nM (active) and 920 nM (active) in assay [1]; 1.48 µM (active) and 2.59 µM (active) in assay [2]; 2.64 µM (active) and 1.84 µM (active) in assay [3]; 1.66 µM (active) and 4.61 µM (active) in [4]; 83.3 nM (active) and 517 nM (active) in [5]; 4.18 µM (active) in assay [10]. The results for the Potency in [6] and in assay [9] were 10.5 µM (active) and 4.69 µM (active), respectively.

Regarding `COc1cc2nccc(Oc3ccc(NC(=O)C4(C(=O)Nc5ccc(F)cc5)CC4)cc3)c2cc1OC`, the Potency in [1] was 1.48 µM (active) and 13 µM (active); in assay [2] it was 14.8 µM (active) and 16.4 µM (active); in [3] it was 16.6 µM (active) and 25.9 µM (active); in assay [4] it was 23.5 µM (active); in assay [5] it was 332 nM (active) and 1.64 µM (active); in assay [7], 2.96 µM (active).

As to `Nc1nccc(Oc2ccc(NC(=O)c3c[nH]cc(-c4ccc(F)cc4)c3=O)cc2F)c1Cl`, the Potency is 18.7 µM (active) in assay [1]; 11.8 µM (active) and 13 µM (active) in [2]; 23.5 µM (active) and 18.4 µM (active) in assay [4]; 16.6 µM (active) in assay [5]; 5.26 µM (active) in [7]; 14.8 µM (active) in assay [8]. Further, the Potency in [9] was 14.8 µM (active). In assay [3], the max response is -25.3%. For the same compound, in assay [10], the Potency entry is “inactive”.

For `Cn1cc(-c2[nH]c3cc(NC(=O)[C@H](N)C4CCCCC4)cc4c3c2C=NNC4=O)cn1`, the Potency was 1.87 µM (active) and 2.59 µM (active) in assay [1]; 3.32 µM (active) and 5.8 µM (active) in assay [2]; 5.9 µM (active) and 4.11 µM (active) in assay [4]; 14.8 µM (active) in assay [5]; 0.418 µM (active) in [9]. Further, in assay [3], the max response is -8.38%.

Turning to `COc1cc(=C2C=c3ccccc3=N2)[nH]c1=Cc1[nH]c(C)cc1C`, the Potency was 11.8 µM (active) in assay [1]; 8.33 µM (active) in assay [2]; 20.9 µM (active) in assay [3]; 3.72 µM (active) in assay [4]; 18.7 µM (active) in assay [5]; 13.2 µM (active) in assay [9].

In the case of `CC[C@@H]1C(=O)N(C)c2cnc(Nc3ccc(C(=O)NC4CCN(C)CC4)cc3OC)nc2N1C1CCCC1`, the Potency in assay [1] was 2.64 µM (active); in assay [2], 0.0166 µM (active); in assay [3], 0.0332 µM (active); in assay [4] it was 0.0083 µM (active); in [5] it was 1.87 µM (active); in [10], 0.662 µM (active). Further, the Potency in [7] was 0.0235 µM (active); in assay [8], 3.32 µM (active).

Regarding `O=C(Nc1cc(C(F)(F)F)cc(C(F)(F)F)c1)c1cc(Cl)ccc1O`, the Potency in assay [1] is 3.72 µM (active) and 3.26 µM (active); in assay [2] it was 590 nM (active) and 1.16 µM (active); in [3] it was 2.64 µM (active) and 2.91 µM (active); in assay [4], 264 nM (active) and 731 nM (active); in assay [5] it was 3.32 µM (active) and 5.8 µM (active); in assay [9], 2.35 µM (active).

For the compound `CN(C)CC=CC(=O)Nc1cc2c(Nc3ccc(F)c(Cl)c3)ncnc2cc1O[C@H]1CCOC1`, the Potency in assay [1] is 3.32 µM (active); in [2] it was 1.32 µM (active); in assay [4], 4.18 µM (active); in assay [5] it was 3.72 µM (active); in assay [7], 14.8 µM (active); in assay [8] it was 5.26 µM (active). The Potency in assay [9] was 14.8 µM (active). Moreover, in [3], the max response is -151%.
